Here are results for 13 compounds from PubChem BioAssay (NCI).

Molecules are shown by their SMILES. This is part of a sample that, as a whole, favours compounds with a hit. Of some 83,000 tested, about 20% had one in any assay.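 In brief: 96-well plates, 48 h treatment, single concentration, percent growth endpoint.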 A number with no mark means an inactive call. The source made the active and inactive calls. Rule for the calls: active = growth percent below 10; inactive = the rest.

In this assay the test system is MDA-MB-435 melanoma. The assay is described as follows: NCI-60 one-dose screen, 48 h (100 = growth as untreated, 0 = no growth, -100 = all killed). The note with it: 10 µM unless noted.
Consider `N/C(=N\C(N)=N\c1nc2ccccc2s1)c1cccc(Cl)c1`, for which the growth is 99.3%. Regarding `CCOC(=O)[C@@H](C)C[C@H](Cc1ccccc1)NC(=O)c1csc([C@@H](C[C@H](C(C)C)N(C)C(=O)[C@@H](NC(=O)[C@H]2C[C@H](O[Si](C)(C)C(C)(C)C)CCN2C)C(C)C)OC(C)=O)n1`, the growth was -57.5% [9.25 µM] (active). In the case of `COC(=O)/C=C1\S/C(=N\NC(=O)c2cc3ccc2/C=C\c2ccc(cc2)/C=C\3)N(c2ccccc2)C1=O`, the growth is 89.6%. Next, `NNC(=O)c1ccc(-n2nc(-c3ccccc3)c3ccccc32)cc1`: 93.9%; `NC(=NCCCOc1ccc(F)cc1)Nc1ccc(I)cc1`: 64.4%.

`N#CC1C(C#N)C(C(=O)c2ccc(Br)cc2)N2c3ccccc3C=CC12` (stereo not drawn): the growth is 16%. To `CCN1C(=O)/C(=C/C(=O)OC)S/C1=N\NC(=O)c1cc2ccc1/C=C\c1ccc(cc1)/C=C\2` belongs 99.3%; to `COc1ccccc1/C=C1\Oc2cc(OCCN3CCCC3)ccc2C1=O`, 94%. Regarding `Cc1cc2nc3c4ccc(Br)cc4n(CCN(C)C)c3nc2cc1C`, the growth is 18.3%.

As to `C/C(=N\Nc1cc(C)nc2ccc(Br)cc12)c1ccc([N+](=O)[O-])cc1`, the growth is 72.6%. `COc1cc(C2C3CC4CCCC[C@H]4N3[C@@]3(C(=O)Nc4cc(Cl)ccc43)C2C(=O)c2nc3ccccc3[nH]2)cc(OC)c1OC` (stereo partly drawn): the growth was 53.1%. Next, `O=C1OC(Cc2ccccc2)C1c1ccccc1` (stereo not drawn): 102%; `CC(Oc1ccc(C(=O)O)cc1C(F)(F)F)c1ccc(Oc2ccccc2)cn1` (stereo not drawn): 77.4%.
